This is an account of results in ChEMBL document CHEMBL1201862, “PubChem BioAssay data set” (2004).

Structures are written as SMILES. Values joined by “and” are separate entries in the source; they are usually repeats but may differ in a detail not shown here. Identical values can stand only once. About 2,100 (0.53%) of roughly 400,000 compounds were called active. Roughly 14% stayed inconclusive and do not appear here. No rule for the calls is given here. The sample as a whole holds a higher share of actives than the screen did.

Chain of Ataxin-2 (Homo sapiens) (Q99700 whole entry): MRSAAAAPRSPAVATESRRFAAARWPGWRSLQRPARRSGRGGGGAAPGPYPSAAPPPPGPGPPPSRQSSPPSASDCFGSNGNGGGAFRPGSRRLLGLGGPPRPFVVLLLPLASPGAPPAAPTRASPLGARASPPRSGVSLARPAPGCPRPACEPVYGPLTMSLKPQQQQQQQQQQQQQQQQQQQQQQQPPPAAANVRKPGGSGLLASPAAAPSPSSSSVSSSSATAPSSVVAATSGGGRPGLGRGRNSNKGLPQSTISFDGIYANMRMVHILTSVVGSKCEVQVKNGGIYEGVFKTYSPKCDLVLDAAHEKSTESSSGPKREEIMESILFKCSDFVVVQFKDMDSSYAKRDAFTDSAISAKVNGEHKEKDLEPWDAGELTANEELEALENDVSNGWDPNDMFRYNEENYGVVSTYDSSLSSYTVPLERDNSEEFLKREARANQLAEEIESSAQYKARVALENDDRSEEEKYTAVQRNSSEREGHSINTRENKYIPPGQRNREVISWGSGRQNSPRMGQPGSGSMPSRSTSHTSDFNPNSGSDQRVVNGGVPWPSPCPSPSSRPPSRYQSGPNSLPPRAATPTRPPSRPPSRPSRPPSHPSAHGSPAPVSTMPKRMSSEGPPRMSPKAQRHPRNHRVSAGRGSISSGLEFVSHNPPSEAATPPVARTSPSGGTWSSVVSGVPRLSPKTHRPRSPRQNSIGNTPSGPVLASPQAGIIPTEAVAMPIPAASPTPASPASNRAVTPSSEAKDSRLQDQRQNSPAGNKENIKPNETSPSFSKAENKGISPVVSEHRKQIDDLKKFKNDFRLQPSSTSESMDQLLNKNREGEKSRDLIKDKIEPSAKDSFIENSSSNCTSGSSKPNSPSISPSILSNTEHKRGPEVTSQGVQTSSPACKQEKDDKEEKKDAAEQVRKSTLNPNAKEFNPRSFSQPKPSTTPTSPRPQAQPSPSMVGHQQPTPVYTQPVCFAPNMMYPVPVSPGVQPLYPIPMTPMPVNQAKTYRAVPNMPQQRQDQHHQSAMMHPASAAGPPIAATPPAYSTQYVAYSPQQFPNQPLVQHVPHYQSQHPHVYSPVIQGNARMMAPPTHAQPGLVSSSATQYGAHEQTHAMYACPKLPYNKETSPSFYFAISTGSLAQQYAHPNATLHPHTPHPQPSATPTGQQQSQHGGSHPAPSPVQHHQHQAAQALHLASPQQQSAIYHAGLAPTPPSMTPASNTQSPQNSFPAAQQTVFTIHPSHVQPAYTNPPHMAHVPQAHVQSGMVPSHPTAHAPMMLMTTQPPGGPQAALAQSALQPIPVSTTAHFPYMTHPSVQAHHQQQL

This test addresses Ataxin-2 (Homo sapiens) (UniProt Q99700). As to the kind of experiment: qHTS for Inhibitors of ATXN expression. The class given is functional. In general terms: Quantitative high-throughput screening tests each substance at several concentrations.
For the molecule `CC1C/C(=N\NC(=O)c2ccc([N+](=O)[O-])cc2)CC(C)(C)C1` (stereo not given), the Potency entry was “inactive”.
Regarding `CSc1ccc2c(c1)C(N1CCN(C)CC1)Cc1ccccc1S2` (stereo not given), the Potency was 22.4 µM (active) and 31.6 µM (active).
`O=C1CCn2c1c(O)c1ccccc1c2=O`: the Potency result is “inactive”.
As for `c1ccc(CNc2ncnc3sc4c(c23)CCCC4)nc1`, the entry is “inactive”; as for `COC(=O)c1ccc(-c2sc3nc(N4CCOCC4)c4c(c3c2N)CCCC4)o1`, “inactive”.
As to `CN(C)CC(O)CN(c1ccccc1)c1ccccc1` (stereo not given), the Potency entry is “inactive”.
Regarding `COc1ccc(CNCC(=O)Nc2sccc2C#N)cc1`, the Potency entry is “inactive”.
Consider `Cc1ccc(/C=N/Nc2ccc3ccccc3n2)o1`, for which the Potency entry was “inactive”.
With `CCc1nc2c(OCCC3CCCCC3)cccn2c1N(C)C(=O)C(C)C`, the Potency is 35.5 µM (active).
As for `CSc1nc(C(=O)NCc2nc(-c3cccc(NC(=O)c4ccccn4)c3)oc2C)cs1`, the entry is “inactive”; as for `CCOC(=O)C1(CC2CCCCO2)CCN(S(=O)(=O)c2ccccc2)CC1` (stereo not given), “inactive”.
As for `CCc1noc(C)c1C(=O)N1CCN(c2cccc(Cl)c2)CC1`, the entry is “inactive”; as for `CC/C(=N\Nc1ccc([N+](=O)[O-])cc1[N+](=O)[O-])c1ccc(O)cc1`, 8.91 µM (active).
Regarding `N=c1c(C(=O)NC2CCCC2)cc2c(=O)n3ccccc3nc2n1CC1CCCO1` (stereo not given), the Potency result was “inactive”.
Take `Nc1c(C(=O)Nc2ccc(Cl)cc2F)sc2nc(-c3cccs3)ccc12`: the Potency entry is “inactive”.
As for `CCc1c(C)c2cc(Cl)c(O)c(CN(CC)CC)c2oc1=O`, the Potency entry is “inactive”.
For the molecule `CCOC(=O)c1ccc(N2C(=O)c3[nH]nc(-c4ccccc4)c3C2c2ccc(CC)cc2)cc1` (stereo not given), the Potency was 39.8 µM (active).
With `O=C(Nc1cccc(C(F)(F)F)c1)C1CC(=O)N(Cc2ccco2)C1` (stereo not given), the Potency result was “inactive”.
Regarding `COc1ccc(CNc2nc(C)cc(C)c2C#N)cc1`, the Potency result was “inactive”.
For `O=C(COc1ccc(F)cc1Cl)NC1CCCCCC1`, the Potency entry is “inactive”.
As for `O=C1c2ccccc2-c2onc3c(N4CCN(CCO)CC4)cc(N4CCN(C(=O)c5ccco5)CC4)c1c23`, the figure is 39.8 µM (active); as for `CN1C(=O)NC(NS(=O)(=O)c2ccc(N)cc2)(C(F)(F)F)C1=O` (stereo not given), “inactive”; as for `COc1ccc(CCNC(=O)c2ccc3c(Cl)c4c(nc3c2)CCCC4)cc1OC`, 31.6 µM (active).
With `Cn1c(=O)c2nc3ccc(NC(=O)C(F)(F)F)cc3nc2n(C)c1=O`, the Potency result is “inactive”.
Take `CCc1nc2ccc(C(=O)Nc3cccc(OC)c3)cn2c1N(CCC(C)C)CCN(C)C`: the Potency is 14.1 µM (active).
The value for `C/C(Cl)=C\Cn1c(O)c(/N=N/C(=N)S)c2ccccc21` was 29.9 µM (active).
On to `Cn1c(-c2cc3ccc(OC(=O)C(C)(C)C)cc3oc2=O)nc2ccccc21`, for which the Potency result was “inactive”.
The value for `CC(=O)Nc1ccc(C2CC(c3ccc(Cl)cc3)=NN2c2ccccc2)cc1` (stereo not given) was “inactive”; that for `CSc1ccccc1NC(=O)CN(C)C(=O)CNc1ccc(C(F)(F)F)cc1[N+](=O)[O-]` was “inactive”.
The value for `Fc1ccc(-c2nnc3ccc(N4CCc5ccccc5C4)nn23)cc1` was 35.5 µM (active); that for `CCCCn1nc(NC(=O)COC)c2cc3cc(OC)ccc3nc21` was “inactive”.
The value for `O=C(c1cc(-c2ccc(F)cc2)nc2ccccc12)N1CCN(C2CCS(=O)(=O)C2)CC1` (stereo not given) was “inactive”; that for `CC(=O)n1c(/C=N/c2ccccc2)c(O)c2ccccc21` was “inactive”; that for `CCC[C@H](CN[C@@H](CNC)[C@H](C)CC)NCCc1cc(C(F)(F)F)cc(C(F)(F)F)c1` was 25.1 µM (active).
On to `CC(C)(C)C(=O)Cn1ncc(Br)c(Br)c1=O`, for which the Potency is 15.8 µM (active).
As for `C[N+]1(CN2C(=O)C3C4C=CC(C4)C3C2=O)CCCCC1` (stereo not given), the entry is “inactive”; as for `CCNC(=O)c1cc2c(=O)n3cccc(C)c3nc2n(CCc2ccccc2)c1=N`, “inactive”; as for `C/C(=N\NC(=O)C1CC1)c1ccc(OC(F)F)cc1`, “inactive”.
On to `CC1CC(Nc2ccccc2)c2ccccc2N1C(=O)c1ccncc1` (stereo not given), for which the Potency entry was “inactive”.
The value for `N#C/C(=C\c1cccnc1)c1nc2c(s1)CCCC2` was “inactive”; that for `CCOC(=O)c1c(NC(C)=O)sc2c(OCC(O)CNC(C)(C)C)c(Br)ccc12` (stereo not given) was 39.8 µM (active); that for `Cc1cc(O)c(CN(C)C)c2c1C(=O)/C(=C/c1ccco1)O2` was “inactive”.
As for `Cc1ccc2[nH]c(SCC(=O)c3ccc(O)cc3O)nc2c1`, the entry is “inactive”; as for `COc1ccc(C(=O)N2CCNC(=O)C2CC(=O)Nc2ccc(C)cc2)cc1` (stereo not given), “inactive”.
The value for `Cc1ccc(-c2nc(N/N=C/c3cccc([N+](=O)[O-])c3)c3ccccc3n2)cc1` was 39.8 µM (active); that for `COc1cc(N2C(=O)C=CC2=O)ccc1N1C(=O)C=CC1=O` was 15 µM (active).
As for `OCCNc1c2ccccc2nc2c(F)c(F)c(F)c(F)c12`, the Potency entry was “inactive”.
In the case of `Cc1ccccc1CS(=O)(=O)Cc1ccc(C(=O)NCCCN2CC(C)CC(C)C2)o1` (stereo not given), the Potency was 8.91 µM (active).
As for `CCN1CCN(C(CC(C)C)c2nnnn2CS(=O)(=O)c2ccc(C)cc2)CC1` (stereo not given), the entry is “inactive”; as for `Cc1ccc(-c2cn3nc(C)c(C)nc3n2)cc1`, “inactive”; as for `COc1ccc(CCNC(=O)CSc2nnnn2C)cc1OC`, “inactive”.
As for `COc1ccc(C)cc1Nc1n[n+](-c2ccccc2)c(-c2c(OC)ccc3ccccc23)s1`, the figure is 20 µM (active); as for `COc1ccc(NC(=O)c2cc3c(Cl)nc4ccccc4c3s2)cc1OC`, 35.5 µM (active); as for `O=C(c1ccccc1)c1sc(Nc2ccc3c(c2)OCO3)nc1-c1ccccc1`, “inactive”.
The value for `COc1ccc(-c2cc3nc(C)c(CCC(=O)NCc4ccc(F)cc4)c(C)n3n2)c(OC)c1` was “inactive”; that for `COCc1c(C(=O)N2CCC(N3CCCCC3)CC2)cnn1-c1ncc(C)c(-c2cccs2)n1` was “inactive”.
For `c1cc(-c2sc(-c3ccncc3)c(-c3ccncc3)c2-c2ccncc2)ccn1`, the Potency result is “inactive”.
The value for `COc1ccccc1NS(=O)(=O)c1cccc(NC(=O)c2[nH]c(C)c(C(C)=O)c2C)c1` was “inactive”; that for `CCOc1ccc(-c2cnc3ccccc3n2)cc1` was “inactive”.
The value for `Cc1cc2[nH]c3c4ccccc4nc(C)c3c2cc1C` was 28.2 µM (active).
The value for `COc1ccccc1CNC(=O)c1cnn(-c2nccc(-c3cccs3)n2)c1C` was “inactive”; that for `COc1ccc2oc(=O)c(-c3cn4ccc(C)cc4n3)cc2c1` was “inactive”; that for `Cc1ccc2oc3c(c(=O)c2c1)C(c1ccc(O)cc1)N(CCCN(C)C)C3=O` (stereo not given) was “inactive”.
Consider `CCC(C)NC(=O)c1oc2ccc(S(=O)(=O)N3CCC4(CC3)OCCO4)cc2c1C` (stereo not given), for which the Potency result is “inactive”.
Regarding `COc1c(Br)cc(/C=N/n2c(S)nnc2-c2ccccc2)c(O)c1Br`, the Potency entry was “inactive”.
The value for `COc1cc(C(=O)NNC(=O)c2ccccc2OCc2c(C)noc2C)cc(OC)c1OC` was “inactive”; that for `N#Cc1ccc(/C=C\c2[nH]ccc3c4ccccc4nc2-3)cc1` was “inactive”.
The value for `COc1ccc(COc2ncnc3ccc(Br)cc23)cc1F` was “inactive”.
The value for `FC(F)Sc1ccc(NC(=S)N2CCN(c3ccccn3)CC2)cc1` was “inactive”; that for `CNC(=O)c1ccc(-c2sc3nc(N4CCOCC4)c4c(c3c2N)CC(C)(C)OC4)o1` was “inactive”; that for `O=C(Cn1c(SCC(=O)Nc2ccc(F)cc2)nc2ccccc21)NCc1ccccc1Cl` was 39.8 µM (active).
As to `O=C(c1cccn2c(=O)c3cc(Cl)ccc3nc12)N1CCOCC1`, the Potency result is “inactive”.
Turning to `Cc1cc(S(=O)(=O)Nc2cccc(-c3ccc(N4CCOCC4)nn3)c2)c(C)cc1Cl`, the Potency is 39.8 µM (active).
The value for `CCCn1c(=N)c(C(=O)NCc2cccnc2)cc2c(=O)n3cc(C)ccc3nc21` was “inactive”; that for `CC(C)CNC(=O)COC(=O)c1c2c(nc3ccccc13)/C(=C\c1cccs1)CC2` was “inactive”.
Take `Cc1cc(C)nc(NS(=O)(=O)c2ccc(N/C=C\C(=O)c3cccs3)cc2)n1`: the Potency result is “inactive”.
The value for `CC(C)(C)c1ccc(/N=C2\SCC(=O)N2Cc2cccs2)cc1` was “inactive”; that for `COc1ccc(-n2c(=O)c(CCC(=O)NCCc3ccccc3F)nc3ccccc32)cc1` was “inactive”.
The value for `CCOC(=O)c1cc2c(=O)n3ccccc3nc2n(CCCOC)/c1=N\C(C)=O` was “inactive”.
As for `CCOC(=O)c1ccc(N2C(=O)c3[nH]nc(-c4ccc(OC)cc4)c3C2c2cccc(O)c2)cc1` (stereo not given), the Potency is 31.6 µM (active).
Regarding `NC(c1ccccc1)c1csc(NC(=O)Nc2ccc(OC(F)(F)F)cc2)n1` (stereo not given), the Potency is 39.8 µM (active).
As for `Cc1nc2c(ncn2-c2ccccc2)c(=O)n1NC(=O)CN1CCCC1`, the entry is “inactive”; as for `COC(=O)[C@]12CCCCC=C1N(CCC1=CCCCC1)C(=O)[C@H](CC(=O)NCc1cccc3ccccc13)C2`, 25.1 µM (active); as for `CCOC(=O)c1c(C)oc2c1c(C(c1cccnc1)N1CCOCC1)c(O)c1ccccc12` (stereo not given), 39.8 µM (active).
For the molecule `CCN1C(=O)N(CC)C2C1N(CO)C(=O)N2CO` (stereo not given), the Potency result was “inactive”.
Take `CC(=O)C1=CCC(c2ccc(Br)cc2)N(S(=O)(=O)c2ccc(C)cc2)C1` (stereo not given): the Potency is 20 µM (active).
The value for `CNc1nc(-c2cccs2)cc(C(F)(F)F)c1C#N` was “inactive”.
For the molecule `COc1ccc2nc(C)cc(N/N=C/c3cccc(OC)c3O)c2c1`, the Potency was 35.5 µM (active).
As for `O=C(O)CCCC(=O)N1CCN(c2nc(-c3ccccc3)c3ccccc3n2)CC1`, the entry is “inactive”; as for `Nc1cccn2c(-c3ccc(Cl)cc3)cnc12`, “inactive”.
As for `Cc1cccc(N2CCN(S(=O)(=O)c3cccs3)CC2)c1C`, the entry is “inactive”; as for `CCOC(=O)c1cc2c(=O)n3cccc(C)c3nc2n(Cc2ccco2)/c1=N/C(=O)c1ccccc1`, “inactive”; as for `CCc1nc2ccc(C(=O)Nc3cc(-c4ccccc4)ccc3OC)cn2c1N(CC)CCN(C)C`, 39.8 µM (active).
For `OC(c1cc(C(F)(F)F)nc2c(C(F)(F)F)cccc12)C1CCCCN1` (stereo not given), the Potency is 20 µM (active).
As for `CN1C(=O)c2cccc(NCCCN3C(=O)c4ccccc4C3=O)c2C1=O`, the entry is “inactive”; as for `Cc1cccc(/C=N/c2sc3c(c2C#N)CCN(Cc2ccccc2)C3)c1O`, “inactive”; as for `COc1cc(OC)c(NC(C)C(=O)NCc2ccccc2)cc1Cl` (stereo not given), “inactive”.
As for `CCCN(C(=O)CCl)C1=CCCCC1`, the Potency was 5.97 µM (active).
On to `CCOc1ccccc1N(CC(=O)Nc1ccccc1Br)S(=O)(=O)c1ccccc1`, for which the Potency result was “inactive”.
The value for `Cc1ccc(NC(=O)c2sc3nc(-c4ccc(F)cc4)ccc3c2N)cc1F` was “inactive”.
